# Screening data as filed in PubChem.
# This is a sample that favours compounds with a hit; in the whole collection about 4.7% have one here.
# tim10-1 inh = growth inhibitors of tim10-1 mutant yeast | S. cerevisiae tim10-1 ts strain growth, BacTiter-Glo, 24 h | inhibition, % at 20 µM | 2.2% of 330,000 active | AID 463190;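 active = inhibition of at least 40%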;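 also: mutant grown at 25 °C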
# tim23-1 inh = inhibits growth of tim23-1 mutant yeast | S. cerevisiae tim23-1 growth, BacTiter-Glo luminescence, 24 h | inhibition, % at 20 µM | 1.3% of 330,000 active | AID 463212;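 active = growth inhibition of the mutant yeast at or above 50%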;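 also: temperature-sensitive mutant grown at 25 °C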
# SKKanGAS inh = blocks kanamycin growth of S. pyogenes SKKanGAS strain. BacTiter-Glo, 6 h. inhibition, % at 7.5 µM. 1.3% of 300,000 active. AID 1662;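 active = mean replicate score, as percent of positive control median, at least 50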;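 also: strain carries kanamycin resistance gene driven by streptokinase promoter and grows in 40 µg/ml kanamycin; loss of luminescence reflects streptokinase promoter inhibition or plain growth inhibition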
# ATG4B inhibitor = inhibitors of human ATG4B cysteine protease; inhibition, % at 8.33 µM; AID 504462; Q9Y4P1; 0.51% of 340,000 active; ATG4B cleavage of LC3-PLA2, NBD-HPC fluorescence, 1 h; in the data active = inhibition above about 40%
# Target sequence (Q9Y4P1 whole entry, looked up): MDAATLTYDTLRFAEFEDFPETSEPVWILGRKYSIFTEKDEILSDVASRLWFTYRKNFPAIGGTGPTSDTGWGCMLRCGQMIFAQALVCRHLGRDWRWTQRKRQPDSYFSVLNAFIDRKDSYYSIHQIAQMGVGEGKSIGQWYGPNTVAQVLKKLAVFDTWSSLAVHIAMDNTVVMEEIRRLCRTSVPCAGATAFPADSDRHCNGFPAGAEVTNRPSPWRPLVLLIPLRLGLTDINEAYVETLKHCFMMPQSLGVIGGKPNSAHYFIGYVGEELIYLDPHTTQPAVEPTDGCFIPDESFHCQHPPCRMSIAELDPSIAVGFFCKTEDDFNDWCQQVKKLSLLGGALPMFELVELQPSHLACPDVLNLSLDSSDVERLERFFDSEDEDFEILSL
# TIM10 inh = TIM10 yeast growth inhibition; S. cerevisiae TIM10 strain growth, BacTiter-Glo luminescence, 24 h; inhibition, % at 10 µM; 1.4% of 330,000 active; AID 463195;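 active = inhibition of 40% or more at the single tested concentration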;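 also: wild-type TIM10 isogenic control strain grown at permissive 25 °C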
# PfHsp90 yeast 2 = growth inhibition of yeast expressing Plasmodium Hsp90 | 0.32% of 310,000 active | inhibition, % at 9.4 µM | S. cerevisiae expressing PfHsp90, BacTiter-Glo ATP, 48 h; yeast lacking PDR1 and PDR3 efflux regulators;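 active = every replicate shows inhibition above about 80%, whatever the replicate mean, limit read from the data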
# tim23-1 confirm = tim23-1 yeast growth inhibition, confirmed; inhibition, % at 20 µM; S. cerevisiae tim23-1 growth, BacTiter-Glo luminescence, 24 h; 83% of 4,400 active; shares compounds with tim23-1 inh;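 active = inhibition above about 39% in either of two replicate wells at 20 µM, limit read from the data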;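 also: temperature-sensitive tim23-1 mutant grown at 25 °C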
# A number is an active result; . = inactive; / = no result shown.
SMILES,tim10-1 inh,tim23-1 inh,SKKanGAS inh,ATG4B inhibitor,TIM10 inh,PfHsp90 yeast 2,tim23-1 confirm
OCc1cn(-c2ccccc2)nc1-c1ccc(Br)cc1,.,67,.,.,.,.,.
CC(C)CC(NC(N)=O)C(=O)Nc1ccc(Cl)c(Cl)c1 (stereo unspecified),.,.,.,.,.,.,/
CC(=O)Nc1ccc(SCC(=O)Nc2ccc3c(c2)OCCO3)cc1,.,.,/,.,.,/,/
COCCn1c(C23CC4CC(CC(C4)C2)C3)n[nH]c1=S,.,.,.,.,.,.,/
NC(=O)CSc1cn(Cc2ccccc2)c2ccccc12,.,.,.,.,.,.,/
CCCCNS(=O)(=O)c1ccc2nc(SCC(N)=O)[nH]c2c1,.,.,.,.,.,.,/
O=C(O)c1ccccc1-c1nc2cc(Cl)ccc2c(=O)n1O,.,.,.,.,.,.,/
O=S(=O)(NC1CC1)c1ccccc1,.,.,.,.,.,.,/
Cc1cccc(NC2=C/C(=N/S(=O)(=O)c3cccs3)c3ccccc3C2=O)c1,/,/,/,.,/,.,/
CN1c2ccsc2/C(=N/Nc2ccccc2)CS1(=O)=O,.,53,60,.,.,.,.
Cc1ccc2c(CN(C)Cc3cccc(F)c3)cc(=O)oc2c1,.,.,.,.,.,.,/
O=C1N=C(N2CCCCC2)SC1=C1CCCCC1,.,.,.,.,.,.,/
CCOC(=O)N1CCN(C(=S)NC(=O)C23CC4CC(CC(C4)C2)C3)CC1,.,.,.,.,.,.,/
C/C(=N\NC(=O)c1ccc(Cl)cc1)c1ccccn1,.,50.3,87.0,.,.,.,44.6
COc1ccc(OC)c(NC(=O)c2csc(Cl)c2OC)c1,.,59,.,.,.,.,44
COc1ccc(/C=C2\COc3ccccc3C2=O)c(OC)c1,.,55,.,.,.,.,50
Cc1ccc(-c2nc3c(Cl)cc(Cl)cc3c(=O)n2O)cc1,.,54,90,.,.,.,53
CCCC[n+]1ccn(-c2nc3ccccc3nc2[N-]S(=O)(=O)c2ccc(Br)cc2)c1,.,.,.,.,.,.,/
COc1ccccc1OCCCn1cc(C#N)c2ccccc21,.,.,.,.,.,.,/
CCOc1ccccc1NC(=S)NC(=O)c1ccco1,.,54,.,.,.,.,.
CCOC(=O)c1cnc(SC)nc1Sc1ccccc1Cl,.,.,.,.,.,.,/
Nc1cc(-c2ccccc2)nn1Cc1ccc(Cl)cc1,.,50.4,.,.,.,.,.
Cc1n[nH]c(=O)c2c(NC(=O)CSc3ncccn3)oc(C)c12,.,.,.,.,.,.,/
O=C(O)CCC(=O)N1N=C(c2cccs2)CC1c1cn(-c2ccccc2)nc1-c1ccccc1 (stereo unspecified),.,.,.,.,.,.,/
Cc1cc2ncn(CCC(=O)NC3CCCC3)c2cc1C,.,.,.,.,.,.,/
SMILES,tim10-1 inh,tim23-1 inh,SKKanGAS inh,ATG4B inhibitor,TIM10 inh,PfHsp90 yeast 2,tim23-1 confirm
COc1ccc(/C=N/NC(=O)NC23CC4CC(CC(C4)C2)C3)c(OC)c1,.,55,.,.,.,.,45
Cc1ccc(/C=N/NC(=O)c2cc3c(ccc4ccccc43)o2)o1,.,56,.,.,.,.,46
CCCSc1nc2c(cnn2-c2ccc(C)cc2)c(=O)[nH]1,.,.,.,.,.,.,/
COc1ccc(NC(=O)Cn2c(C)cc(=O)c3ccccc32)cc1,.,.,.,.,.,.,/
CNc1nc(N)c(C(=O)C23CC4CC(CC(C4)C2)C3)s1,.,51,.,.,.,.,50
Cc1cnc(CN2CCCC(C(=O)c3ccc4c5c(cccc35)CC4)C2)[nH]1 (stereo unspecified),.,.,.,.,.,.,/
O=C(c1ccc(F)cc1)N(C(=O)c1ccc(F)cc1)c1ncccn1,.,55,.,.,.,.,47
Cc1nn(Cc2ccccc2Cl)c2sc(C(=O)NC(C)(C)C)cc12,.,.,.,.,.,.,/
Cn1c(=O)c2c(SCc3cccnc3)nc(C3CC3)nc2n(C)c1=O,.,50.4,.,.,.,.,42.5
CCOC(=O)CSC1=C(C#N)C(c2ccc(C)s2)CC(=O)N1 (stereo unspecified),.,58,.,.,.,.,46
CC(=O)Nc1ncnc2c1c(-c1ccc(Cl)cc1)nn2C(C)(C)C,.,52,.,.,.,.,48
CCOc1ccccc1-c1noc(CCCC(=O)NC2CCCCC2)n1,.,.,.,.,.,.,/
CC1(C)CNC(=O)c2sc(NC(=O)CN3CCOCC3)nc2C1,.,.,.,.,.,.,/
c1ccc(-c2csc(Nc3ccccn3)n2)cc1,.,50,.,.,.,.,.
O=C(NC1CCCC1)c1c(O)nc2sccn2c1=O,.,56,.,.,.,/,.
O=C(CSCc1ccc(Cl)cc1)NCCSCc1ccco1,.,.,.,.,.,.,/
O=c1[nH]cc(S(=O)(=O)N2CCN(c3cccc(C(F)(F)F)c3)CC2)c(=O)[nH]1,.,.,.,.,.,.,/
CN(C(=O)COC(=O)C12CC3CC(CC(Cl)(C3)C1)C2)c1ccccc1,.,56,/,.,.,/,44
CC1CCCC(NC(=O)c2ccncc2)C1C (stereo unspecified),.,.,.,.,.,.,/
O=C(CCCl)Nc1nc2c(s1)CCc1ccccc1-2,.,70,.,.,.,.,74
COc1ccc(C(=O)CC(=O)Nc2ccc([N+](=O)[O-])cc2)cc1,.,64,.,.,.,.,74
Cc1cccc(C)c1NC(=O)COn1nnc2ccc(C(F)(F)F)cc21,.,.,.,.,.,.,/
Cc1ccc(C)c(NC(=O)CN(C)C(=O)CSCc2c(C)noc2C)c1,.,.,.,.,.,/,/
Cc1ccccc1NC(=S)N(Cc1cccs1)C1CCCCC1,.,51,.,.,.,.,39
CC(=O)Nc1ccc(NC(=O)[C@@H]2CCCC[C@@H]2C(=O)O)cc1,.,.,.,.,.,.,/
SMILES,tim10-1 inh,tim23-1 inh,SKKanGAS inh,ATG4B inhibitor,TIM10 inh,PfHsp90 yeast 2,tim23-1 confirm
CC1CCCN(C(=O)COc2ccc(NC(=O)c3cccs3)cc2)C1 (stereo unspecified),.,.,.,.,.,.,/
CCCCn1c(C23CC4CC(CC(C4)C2)C3)n[nH]c1=S,.,53,.,.,.,.,50
O=C(/C(=C/O)N=Nc1ccccc1)c1ccncc1,.,56,.,.,.,/,.
Cc1cccc(-c2noc(CCC(=O)NCCc3ccccc3)n2)c1,.,.,.,.,.,.,/
N#Cc1nc(-c2cccs2)oc1NCc1ccccc1Cl,.,56,.,.,.,.,54
Nc1nc(SCc2ccc(Cl)cc2Cl)n[nH]1,.,.,.,.,.,.,/
